Data published in the supplement of paper PMC10849652.
The full data set covers some 8,800 targets. This sample favours those with a hit. About 0.5% of all pairs of compound and target were hits.

Key:
Test in all cases: log2 fold change, soluble protein after heating vs DMSO (PISA); higher = thermal stabilisation; K562 lysate, 10 uM; active = over 0.2 and 3.5 SD of the protein, either way, in both replicates (recomputed)
[1] = compound: C1=CC=C(C=C1)[C@H](COC2=CC3=C(C=C2)NC(=O)N3)NC(=O)C4=CC=CN(C4=O)CC5=CC(=C(C=C5)F)F
How it was run: (§1)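 Thermal stability, expressed as log-two fold change relative to solvent controls, is given from duplicates. Crude K562 extract in PBS pH 7.4 with 1 mM MgCl2, at 1 mg/mL protein, was treated with 10 μM compound for 30 min and heated in aliquots for 3 min across 48°C-58°C. After pooling, adjustment to 0.5% NP-40 at 4°C and centrifugation at 21,000xg for 90 min, supernatant protein was measured by TMTpro 16plex LC-MS/MS with channel sums equalised.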

[2] = compound: CC1=C(SC2=C1C(=N[C@H](C3=NN=C(N32)C)CC(=O)N)C4=CC=C(C=C4)Cl)C
How it was run: as §1

[3] = compound: CC1=C2C(=CC=C1)N=C(N(C2=O)C3=CC=CC=C3C)CN4C=NC5=C(N=CN=C54)N
How it was run: as §1

[4] = compound: Cc1sc2c(c1C)C(c1ccc(Cl)cc1)=N[C@@H](CC(=O)OC(C)(C)C)c1nnc(C)n1-2
How it was run: as §1

[5] = compound: c1ccc([C@@H]2C[C@H]2NC2CCNCC2)cc1
How it was run: as §1

Measured: log2 fold change

STIM1 (UniProt Q13586)
Sequence of UniProt Q13586 (Q13586 whole entry, looked up): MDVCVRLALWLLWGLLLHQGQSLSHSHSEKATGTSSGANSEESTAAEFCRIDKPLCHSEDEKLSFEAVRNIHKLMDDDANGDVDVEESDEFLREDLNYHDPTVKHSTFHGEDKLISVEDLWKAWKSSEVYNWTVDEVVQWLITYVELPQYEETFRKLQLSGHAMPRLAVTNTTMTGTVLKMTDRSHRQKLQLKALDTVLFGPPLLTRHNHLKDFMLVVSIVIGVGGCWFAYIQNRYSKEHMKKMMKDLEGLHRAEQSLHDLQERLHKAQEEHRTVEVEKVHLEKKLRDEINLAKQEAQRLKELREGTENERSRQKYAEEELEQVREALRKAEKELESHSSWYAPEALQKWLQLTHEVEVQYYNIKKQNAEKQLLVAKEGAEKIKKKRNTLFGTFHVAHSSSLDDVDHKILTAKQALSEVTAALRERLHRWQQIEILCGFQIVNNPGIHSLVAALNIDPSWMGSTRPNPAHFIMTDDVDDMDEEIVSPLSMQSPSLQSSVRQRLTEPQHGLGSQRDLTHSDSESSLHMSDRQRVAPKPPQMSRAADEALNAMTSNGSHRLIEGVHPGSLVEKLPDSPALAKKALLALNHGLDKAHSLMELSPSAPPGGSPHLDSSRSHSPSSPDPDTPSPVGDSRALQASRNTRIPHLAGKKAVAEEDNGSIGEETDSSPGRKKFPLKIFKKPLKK
inactive: [1] -0.048 | [2] -0.008 | [3] 0.049 | [4] 0.028 | [5] 0.048

SRRT (UniProt Q9BXP5)
inactive: [1] -0.003 | [2] 0.02 | [3] -0.002 | [4] 0.021 | [5] 0.068

TAF1B (UniProt Q53T94)
inactive: [1] -0.073 | [2] 0.071 | [3] 0.499 | [4] -0.13 | [5] -0.008

SLC25A38 (UniProt Q96DW6)
inactive: [1] 0.099 | [2] 0 | [3] 0.013 | [4] -0.323 | [5] -0.047

SSNA1 (UniProt O43805)
Sequence of UniProt O43805 (O43805 whole entry, looked up): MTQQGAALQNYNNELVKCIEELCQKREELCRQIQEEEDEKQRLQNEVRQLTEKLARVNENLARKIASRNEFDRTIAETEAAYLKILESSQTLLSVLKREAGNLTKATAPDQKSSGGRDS
inactive: [1] 0.034 | [2] -0.038 | [3] 0.009 | [4] -0.129 | [5] -0.075

SH3BP5L (UniProt Q7L8J4)
inactive: [1] 0.015 | [2] 0.015 | [3] 0.047 | [4] 0.01 | [5] -0.024

SPG11 (UniProt Q96JI7)
inactive: [1] -0.22 | [2] -0.253 | [3] 0.015 | [4] 0.067 | [5] 0.006

SLC38A10 (UniProt Q9HBR0)
Sequence of UniProt Q9HBR0 (Q9HBR0 whole entry, looked up): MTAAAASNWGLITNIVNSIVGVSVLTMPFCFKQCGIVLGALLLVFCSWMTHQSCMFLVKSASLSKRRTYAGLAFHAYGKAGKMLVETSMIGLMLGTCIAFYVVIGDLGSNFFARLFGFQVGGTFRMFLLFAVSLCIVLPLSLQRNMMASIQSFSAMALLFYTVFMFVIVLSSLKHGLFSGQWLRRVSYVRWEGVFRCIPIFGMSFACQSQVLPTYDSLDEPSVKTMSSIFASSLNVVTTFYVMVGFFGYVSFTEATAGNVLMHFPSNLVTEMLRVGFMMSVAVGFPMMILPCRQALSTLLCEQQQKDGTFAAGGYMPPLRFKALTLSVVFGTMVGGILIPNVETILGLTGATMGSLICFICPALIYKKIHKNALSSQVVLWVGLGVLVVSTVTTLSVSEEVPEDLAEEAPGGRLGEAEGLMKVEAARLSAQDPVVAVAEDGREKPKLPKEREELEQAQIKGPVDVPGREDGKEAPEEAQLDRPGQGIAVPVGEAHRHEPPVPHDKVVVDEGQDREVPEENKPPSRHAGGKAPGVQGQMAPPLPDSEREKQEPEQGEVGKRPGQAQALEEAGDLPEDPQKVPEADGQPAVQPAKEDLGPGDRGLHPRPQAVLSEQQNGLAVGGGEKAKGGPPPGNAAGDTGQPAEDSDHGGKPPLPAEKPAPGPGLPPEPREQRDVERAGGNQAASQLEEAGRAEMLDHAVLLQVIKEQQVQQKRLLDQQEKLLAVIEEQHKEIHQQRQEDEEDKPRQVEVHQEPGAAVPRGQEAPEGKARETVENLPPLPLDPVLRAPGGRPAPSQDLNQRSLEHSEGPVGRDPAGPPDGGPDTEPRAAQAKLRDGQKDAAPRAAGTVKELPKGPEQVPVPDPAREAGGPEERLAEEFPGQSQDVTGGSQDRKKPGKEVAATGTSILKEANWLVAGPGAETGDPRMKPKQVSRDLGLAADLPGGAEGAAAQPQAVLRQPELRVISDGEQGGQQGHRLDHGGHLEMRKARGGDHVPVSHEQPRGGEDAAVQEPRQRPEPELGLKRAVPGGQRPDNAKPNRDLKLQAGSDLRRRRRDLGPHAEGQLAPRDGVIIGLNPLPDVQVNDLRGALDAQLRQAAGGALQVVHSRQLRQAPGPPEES
inactive: [1] 0.007 | [2] 0.007 | [3] 0.036 | [4] -0.053 | [5] -0.04

SMARCA4 (UniProt P51532)
inactive: [1] -0.034 | [2] 0.016 | [3] 0.003 | [4] 0.014 | [5] 0.055

SH3GL1 (UniProt Q99961)
Sequence of UniProt Q99961 (Q99961 whole entry, looked up): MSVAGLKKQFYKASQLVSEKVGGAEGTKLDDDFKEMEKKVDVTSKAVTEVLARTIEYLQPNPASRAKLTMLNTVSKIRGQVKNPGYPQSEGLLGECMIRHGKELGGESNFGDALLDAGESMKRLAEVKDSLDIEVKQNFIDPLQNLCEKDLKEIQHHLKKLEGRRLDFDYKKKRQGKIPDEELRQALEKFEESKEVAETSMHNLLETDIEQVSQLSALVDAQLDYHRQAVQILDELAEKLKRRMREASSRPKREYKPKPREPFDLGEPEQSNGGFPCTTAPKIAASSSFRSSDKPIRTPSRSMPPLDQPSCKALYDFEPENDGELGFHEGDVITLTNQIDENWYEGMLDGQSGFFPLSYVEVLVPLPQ
inactive: [1] 0.007 | [2] 0.016 | [3] 0.007 | [4] 0.012 | [5] 0.003

STK25 (UniProt O00506)
inactive: [1] -0.05 | [2] 0.035 | [3] -0.062 | [4] 0.053 | [5] -0.048

SMAD2 (UniProt Q15796)
inactive: [1] -0.006 | [2] 0.024 | [3] -0.104 | [4] 0.023 | [5] 0

SRM (UniProt P19623)
Sequence of UniProt P19623 (P19623 whole entry, looked up): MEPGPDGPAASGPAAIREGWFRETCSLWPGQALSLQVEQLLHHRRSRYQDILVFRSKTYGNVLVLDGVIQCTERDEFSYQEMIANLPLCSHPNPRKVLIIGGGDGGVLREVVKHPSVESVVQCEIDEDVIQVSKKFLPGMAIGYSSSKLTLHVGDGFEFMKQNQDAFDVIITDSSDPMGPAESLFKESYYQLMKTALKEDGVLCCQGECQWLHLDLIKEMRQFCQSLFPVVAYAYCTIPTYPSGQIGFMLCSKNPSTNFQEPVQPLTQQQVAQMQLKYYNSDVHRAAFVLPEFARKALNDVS
inactive: [1] -0.007 | [2] 0.029 | [3] 0.001 | [4] 0.009 | [5] 0.039

SMG1 (UniProt Q96Q15)
inactive: [1] -0.05 | [2] -0.012 | [3] 0.018 | [4] 0.034 | [5] 0.046

SND1 (UniProt Q7KZF4)
inactive: [1] -0.008 | [2] 0.021 | [3] 0.022 | [4] 0.037 | [5] 0.041

TAF6L (UniProt Q9Y6J9)
inactive: [1] 0.011 | [2] -0.027 | [3] -0.094 | [4] -0.02 | [5] 0.061

SNRPD3 (UniProt P62318)
Sequence of UniProt P62318 (P62318 whole entry, looked up): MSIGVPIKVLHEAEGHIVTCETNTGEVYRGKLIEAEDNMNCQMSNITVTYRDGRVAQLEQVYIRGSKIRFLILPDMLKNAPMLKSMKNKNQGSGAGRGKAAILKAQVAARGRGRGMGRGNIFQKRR
inactive: [1] -0.02 | [2] -0.011 | [3] 0.022 | [4] -0.027 | [5] -0.118

SLC30A9 (UniProt Q6PML9)
Sequence of UniProt Q6PML9 (Q6PML9 whole entry, looked up): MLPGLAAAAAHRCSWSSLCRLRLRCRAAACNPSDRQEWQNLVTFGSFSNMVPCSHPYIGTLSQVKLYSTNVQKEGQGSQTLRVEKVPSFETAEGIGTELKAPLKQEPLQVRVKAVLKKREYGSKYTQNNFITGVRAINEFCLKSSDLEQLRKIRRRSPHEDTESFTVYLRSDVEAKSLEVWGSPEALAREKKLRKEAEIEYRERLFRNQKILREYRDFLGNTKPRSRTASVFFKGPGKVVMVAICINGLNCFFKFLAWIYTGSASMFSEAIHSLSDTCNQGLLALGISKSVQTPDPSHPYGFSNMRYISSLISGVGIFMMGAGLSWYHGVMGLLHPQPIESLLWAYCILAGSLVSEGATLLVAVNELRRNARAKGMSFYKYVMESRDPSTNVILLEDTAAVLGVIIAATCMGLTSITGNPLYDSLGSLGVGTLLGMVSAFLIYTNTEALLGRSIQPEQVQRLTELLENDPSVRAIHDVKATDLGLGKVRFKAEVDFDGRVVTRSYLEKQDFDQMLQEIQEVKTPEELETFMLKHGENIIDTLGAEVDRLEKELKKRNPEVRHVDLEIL
inactive: [1] -0.013 | [2] -0.045 | [3] 0.003 | [4] -0.013 | [5] -0.105

SP1 (UniProt P08047)
Sequence of UniProt P08047 (P08047 whole entry, looked up): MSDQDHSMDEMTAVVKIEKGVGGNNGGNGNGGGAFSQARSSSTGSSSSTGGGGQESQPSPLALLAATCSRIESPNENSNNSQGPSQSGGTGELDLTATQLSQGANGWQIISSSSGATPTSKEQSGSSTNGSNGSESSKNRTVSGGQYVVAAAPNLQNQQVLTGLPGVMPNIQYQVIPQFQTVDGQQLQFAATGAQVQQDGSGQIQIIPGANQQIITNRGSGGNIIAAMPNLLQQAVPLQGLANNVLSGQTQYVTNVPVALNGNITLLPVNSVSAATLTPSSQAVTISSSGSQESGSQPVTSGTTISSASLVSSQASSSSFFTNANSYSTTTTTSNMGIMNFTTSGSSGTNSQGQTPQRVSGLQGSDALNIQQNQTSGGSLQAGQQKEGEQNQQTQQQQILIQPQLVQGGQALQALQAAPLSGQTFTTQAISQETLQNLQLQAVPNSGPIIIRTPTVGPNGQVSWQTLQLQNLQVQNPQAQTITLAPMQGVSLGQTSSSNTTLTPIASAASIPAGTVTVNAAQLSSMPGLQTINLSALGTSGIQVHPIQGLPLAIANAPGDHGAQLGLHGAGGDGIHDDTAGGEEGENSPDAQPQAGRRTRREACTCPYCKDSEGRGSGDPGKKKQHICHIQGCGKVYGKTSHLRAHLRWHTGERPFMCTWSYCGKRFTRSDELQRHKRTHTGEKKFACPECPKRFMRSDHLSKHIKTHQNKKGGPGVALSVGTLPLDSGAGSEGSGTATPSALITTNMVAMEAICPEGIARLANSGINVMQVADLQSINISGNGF
inactive: [1] 0.007 | [2] 0.042 | [3] 0.001 | [4] 0.038 | [5] 0

SLC20A1 (UniProt Q8WUM9)
Sequence of UniProt Q8WUM9 (Q8WUM9 whole entry, looked up): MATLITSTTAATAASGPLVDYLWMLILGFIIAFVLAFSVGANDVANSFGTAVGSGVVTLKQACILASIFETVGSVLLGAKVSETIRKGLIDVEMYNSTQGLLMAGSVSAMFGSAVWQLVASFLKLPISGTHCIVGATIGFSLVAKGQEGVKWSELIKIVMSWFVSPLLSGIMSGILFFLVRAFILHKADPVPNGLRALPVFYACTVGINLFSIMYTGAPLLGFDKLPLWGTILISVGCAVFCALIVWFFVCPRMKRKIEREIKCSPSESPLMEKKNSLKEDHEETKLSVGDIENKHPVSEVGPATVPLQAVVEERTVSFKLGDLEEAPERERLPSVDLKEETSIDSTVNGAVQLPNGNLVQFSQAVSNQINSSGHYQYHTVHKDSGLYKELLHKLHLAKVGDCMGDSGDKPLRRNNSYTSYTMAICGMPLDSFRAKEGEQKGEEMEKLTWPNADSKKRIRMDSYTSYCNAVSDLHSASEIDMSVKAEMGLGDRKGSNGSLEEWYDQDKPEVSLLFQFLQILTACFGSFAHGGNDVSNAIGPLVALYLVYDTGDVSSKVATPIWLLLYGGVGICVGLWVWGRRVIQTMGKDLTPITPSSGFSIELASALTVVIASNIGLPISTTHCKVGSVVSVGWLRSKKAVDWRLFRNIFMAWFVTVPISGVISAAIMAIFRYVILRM
inactive: [1] 0.071 | [2] -0.048 | [3] 0.007 | [4] -0.046 | [5] 0.024

SSB (UniProt P05455)
inactive: [1] -0.004 | [2] 0.015 | [3] -0.009 | [4] 0.012 | [5] 0.068

STAU1 (UniProt O95793)
inactive: [1] -0.023 | [2] -0.021 | [3] 0.012 | [4] 0.059 | [5] 0.09

SFN (UniProt P31947)
Sequence of UniProt P31947 (P31947 whole entry, looked up): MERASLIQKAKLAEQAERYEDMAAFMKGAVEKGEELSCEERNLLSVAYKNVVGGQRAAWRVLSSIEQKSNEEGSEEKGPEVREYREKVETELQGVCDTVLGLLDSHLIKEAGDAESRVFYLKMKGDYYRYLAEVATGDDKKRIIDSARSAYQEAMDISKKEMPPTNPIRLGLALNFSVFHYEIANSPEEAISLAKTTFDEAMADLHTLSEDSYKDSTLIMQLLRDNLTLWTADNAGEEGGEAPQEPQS
inactive: [1] 0.039 | [2] -0.033 | [3] -0.023 | [4] 0.041 | [5] 0.046

SYNRG (UniProt Q9UMZ2)
inactive: [1] -0.033 | [2] 0.05 | [3] 0 | [4] 0.005 | [5] 0.032

SMC4 (UniProt Q9NTJ3)
inactive: [1] -0.033 | [2] 0.003 | [3] -0.011 | [4] -0.005 | [5] 0.055
